# Measured values: the supplement of paper PMC12282887
# ± gives the standard deviation of the averaged measurements.
# How the values were obtained:
# Assay in all cases: promoter activity interaction Z-score (Lux/OD deviation from empty-vector control); higher = stronger promoter induction by the compound
# [1] = system: E. coli BW25113 acrABp lux reporter
# How it was run: (§1)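 E. coli BW25113, as wild type or one of three single-gene deletion strains, carried low-copy luxCDABE promoter reporters and grew in 40 µl LB Lennox in 384-well plates at 37°C, with OD600 and luminescence read every 30 min for 12 h. Each compound was run at four 1:2 dilutions in biological duplicates, integration spanned 0–8 h for wild type and 1–9 h for deletion strains, and wells under 10% of the median growth value were dropped. The score is the Z-transformed residual of growth-normalised luminescence fitted against a control.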
# [2] = system: E. coli BW25113 marRABp lux reporter
# How it was run: as §1
# [3] = system: E. coli BW25113 micFp lux reporter
# How it was run: as §1
# [4] = system: E. coli BW25113 ompFp lux reporter
# How it was run: as §1
# [5] = system: E. coli BW25113 robp lux reporter
# How it was run: as §1
# [6] = system: E. coli BW25113 soxSp lux reporter
# How it was run: as §1
# [7] = system: E. coli BW25113 tolCp lux reporter
# How it was run: as §1
# [8] = 0.011 µg/ml, genetic background: wild type
# [9] = 0.011 µg/ml, genetic background: ΔmarA
# [10] = 0.011 µg/ml, genetic background: Δrob
# [11] = 0.011 µg/ml, genetic background: ΔsoxS
# [12] = 0.023 µg/ml, genetic background: wild type
# [13] = 0.023 µg/ml, genetic background: ΔmarA
# [14] = 0.023 µg/ml, genetic background: Δrob
# [15] = 0.023 µg/ml, genetic background: ΔsoxS
# [16] = 0.046 µg/ml, genetic background: wild type
# [17] = 0.046 µg/ml, genetic background: ΔmarA
# [18] = 0.046 µg/ml, genetic background: Δrob
# [19] = 0.046 µg/ml, genetic background: ΔsoxS
# [20] = 0.091 µg/ml, genetic background: wild type
# [21] = 0.091 µg/ml, genetic background: ΔmarA
# [22] = 0.091 µg/ml, genetic background: Δrob
# [23] = 0.091 µg/ml, genetic background: ΔsoxS
structure (smiles),measurement,setting,value
C[C@@H]1O[C@@H]1P(=O)(O)O [Fosfomycin],promoter activity interaction Z-score,[1]; [8],-0.0514 ± 0.17
same,promoter activity interaction Z-score,[1]; [9],0.0429 ± 0.25
same,promoter activity interaction Z-score,[1]; [10],0.201 ± 0.24
same,promoter activity interaction Z-score,[1]; [11],-0.0843 ± 0.31
same,promoter activity interaction Z-score,[1]; [12],0.134 ± 0.25
same,promoter activity interaction Z-score,[1]; [13],0.445 ± 0.43
same,promoter activity interaction Z-score,[1]; [14],0.174 ± 0.14
same,promoter activity interaction Z-score,[1]; [15],-0.242 ± 0.29
same,promoter activity interaction Z-score,[1]; [16],-0.142 ± 0.12
same,promoter activity interaction Z-score,[1]; [17],-0.284 ± 0.14
same,promoter activity interaction Z-score,[1]; [18],0.229 ± 0.37
same,promoter activity interaction Z-score,[1]; [19],0.118 ± 0.17
same,promoter activity interaction Z-score,[1]; [20],1.76 ± 0.8
same,promoter activity interaction Z-score,[1]; [21],2.58 ± 0.66
same,promoter activity interaction Z-score,[1]; [22],1.15 ± 0.18
same,promoter activity interaction Z-score,[1]; [23],0.198 ± 1.3
same,promoter activity interaction Z-score,[2]; [8],0.112 ± 0.27
same,promoter activity interaction Z-score,[2]; [9],0.0292 ± 0.18
same,promoter activity interaction Z-score,[2]; [10],-0.0327 ± 0.12
same,promoter activity interaction Z-score,[2]; [11],0.00491 ± 0.17
same,promoter activity interaction Z-score,[2]; [12],0.0365 ± 0.015
same,promoter activity interaction Z-score,[2]; [13],0.0557 ± 0.48
same,promoter activity interaction Z-score,[2]; [14],-0.0686 ± 0.17
same,promoter activity interaction Z-score,[2]; [15],-0.0756 ± 0.00091
same,promoter activity interaction Z-score,[2]; [16],-0.461 ± 0.53
same,promoter activity interaction Z-score,[2]; [17],-0.206 ± 0.0084
same,promoter activity interaction Z-score,[2]; [18],-0.0852 ± 0.1
same,promoter activity interaction Z-score,[2]; [19],0.136 ± 0.17
same,promoter activity interaction Z-score,[2]; [20],1.62 ± 0.061
same,promoter activity interaction Z-score,[2]; [21],1.31 ± 0.6
same,promoter activity interaction Z-score,[2]; [22],0.576 ± 0.054
same,promoter activity interaction Z-score,[2]; [23],1.75 ± 0.052
same,promoter activity interaction Z-score,[3]; [8],-0.227 ± 0.25
same,promoter activity interaction Z-score,[3]; [9],0.053 ± 0.061
same,promoter activity interaction Z-score,[3]; [10],-0.0521 ± 0.036
same,promoter activity interaction Z-score,[3]; [11],-0.3 ± 0.065
same,promoter activity interaction Z-score,[3]; [12],-0.0683 ± 0.18
same,promoter activity interaction Z-score,[3]; [13],0.0385 ± 0.078
same,promoter activity interaction Z-score,[3]; [14],-0.0229 ± 0.046
same,promoter activity interaction Z-score,[3]; [15],-0.31 ± 0.0043
same,promoter activity interaction Z-score,[3]; [16],-0.471 ± 0.25
same,promoter activity interaction Z-score,[3]; [17],-0.104 ± 0.084
same,promoter activity interaction Z-score,[3]; [18],-0.121 ± 0.023
same,promoter activity interaction Z-score,[3]; [19],0.017 ± 0.027
same,promoter activity interaction Z-score,[3]; [20],0.578 ± 0.33
same,promoter activity interaction Z-score,[3]; [21],-0.163 ± 0.034
same,promoter activity interaction Z-score,[3]; [22],-0.0601 ± 0.12
same,promoter activity interaction Z-score,[3]; [23],-0.264 ± 0.2
same,promoter activity interaction Z-score,[4]; [8],0.269 ± 0.034
same,promoter activity interaction Z-score,[4]; [9],0.352 ± 0.034
same,promoter activity interaction Z-score,[4]; [10],-0.181 ± 0.21
same,promoter activity interaction Z-score,[4]; [11],0.154 ± 0.62
same,promoter activity interaction Z-score,[4]; [12],0.162 ± 0.32
same,promoter activity interaction Z-score,[4]; [13],0.534 ± 0.28
same,promoter activity interaction Z-score,[4]; [14],0.297 ± 0.084
same,promoter activity interaction Z-score,[4]; [15],-0.146 ± 0.43
same,promoter activity interaction Z-score,[4]; [16],-0.707 ± 0.057
same,promoter activity interaction Z-score,[4]; [17],0.0141 ± 0.47
same,promoter activity interaction Z-score,[4]; [18],0.161 ± 0.65
same,promoter activity interaction Z-score,[4]; [19],0.414 ± 0.21
same,promoter activity interaction Z-score,[4]; [20],3.07 ± 0.41
same,promoter activity interaction Z-score,[4]; [21],3.8 ± 2.2
same,promoter activity interaction Z-score,[4]; [22],2.55 ± 1.5
same,promoter activity interaction Z-score,[4]; [23],2.08 ± 5
same,promoter activity interaction Z-score,[5]; [8],0.505 ± 0.043
same,promoter activity interaction Z-score,[5]; [9],0.245 ± 0.25
same,promoter activity interaction Z-score,[5]; [10],0.133 ± 0.36
same,promoter activity interaction Z-score,[5]; [11],0.554 ± 0.71
same,promoter activity interaction Z-score,[5]; [12],0.0622 ± 0.91
same,promoter activity interaction Z-score,[5]; [13],0.483 ± 0.81
same,promoter activity interaction Z-score,[5]; [14],0.389 ± 0.11
same,promoter activity interaction Z-score,[5]; [15],1.15 ± 1.3
same,promoter activity interaction Z-score,[5]; [16],-0.338 ± 0.75
same,promoter activity interaction Z-score,[5]; [17],-0.357 ± 0.2
same,promoter activity interaction Z-score,[5]; [18],0.416 ± 0.18
same,promoter activity interaction Z-score,[5]; [19],1.3 ± 1
same,promoter activity interaction Z-score,[5]; [20],-0.301 ± 0.048
same,promoter activity interaction Z-score,[5]; [21],0.127 ± 0.3
same,promoter activity interaction Z-score,[5]; [22],-0.752 ± 0.35
same,promoter activity interaction Z-score,[5]; [23],-0.158 ± 0.9
same,promoter activity interaction Z-score,[6]; [8],0.228 ± 0.36
same,promoter activity interaction Z-score,[6]; [9],0.2 ± 0.11
same,promoter activity interaction Z-score,[6]; [10],-0.0473 ± 0.12
same,promoter activity interaction Z-score,[6]; [11],0.164 ± 0.072
same,promoter activity interaction Z-score,[6]; [12],-0.175 ± 0.12
same,promoter activity interaction Z-score,[6]; [13],0.188 ± 0.14
same,promoter activity interaction Z-score,[6]; [14],-0.154 ± 0.05
same,promoter activity interaction Z-score,[6]; [15],0.0176 ± 0.14
same,promoter activity interaction Z-score,[6]; [16],-0.307 ± 0.09
same,promoter activity interaction Z-score,[6]; [17],0.119 ± 0.16
same,promoter activity interaction Z-score,[6]; [18],0.0235 ± 0.023
same,promoter activity interaction Z-score,[6]; [19],0.138 ± 0.19
same,promoter activity interaction Z-score,[6]; [20],-0.0128 ± 0.14
same,promoter activity interaction Z-score,[6]; [21],0.0924 ± 0.018
same,promoter activity interaction Z-score,[6]; [22],-0.135 ± 0.043
same,promoter activity interaction Z-score,[6]; [23],0.657 ± 0.49
same,promoter activity interaction Z-score,[7]; [8],-0.233 ± 0.12
same,promoter activity interaction Z-score,[7]; [9],-0.202 ± 0.12
same,promoter activity interaction Z-score,[7]; [10],-0.412 ± 0.27
same,promoter activity interaction Z-score,[7]; [11],-0.149 ± 0.38
same,promoter activity interaction Z-score,[7]; [12],-0.358 ± 0.5
same,promoter activity interaction Z-score,[7]; [13],0.891 ± 0.16
same,promoter activity interaction Z-score,[7]; [14],-0.173 ± 0.68
same,promoter activity interaction Z-score,[7]; [15],0.35 ± 0.7
same,promoter activity interaction Z-score,[7]; [16],-1.79 ± 0.32
same,promoter activity interaction Z-score,[7]; [17],-0.292 ± 0.4
same,promoter activity interaction Z-score,[7]; [18],-0.445 ± 0.36
same,promoter activity interaction Z-score,[7]; [19],0.22 ± 0.3
same,promoter activity interaction Z-score,[7]; [20],-0.204 ± 0.16
same,promoter activity interaction Z-score,[7]; [21],-0.347 ± 0.15
same,promoter activity interaction Z-score,[7]; [22],-0.366 ± 0.71
same,promoter activity interaction Z-score,[7]; [23],-0.266 ± 0.13
